Data: PubChem BioAssay AID1739 (National Center for Advancing Translational Sciences (NCATS), 2009)
Results filed as inconclusive are left out. Activity calls are given as the source filed them. Calls follow the shape of the dose curve; as a rule, active = well fitted inhibition curve with a large enough effect; inconclusive = small, poorly fitted or top-dose-only effect; inactive = flat fitted curve, though single readings scatter.

Assay: Counterscreen Assay for Enhancers of SMN2 Splice Variant Expression: Modulation of SMN1 Expression
Conditions: HEK293 SMN1-luciferase reporter, luminescence, 30-36 h; series mostly up to 22.8 µM; activity change, negative = inhibition: at the top concentration
Excerpt: NIH Chemical Genomics Center [NCGC] NIH Molecular Libraries Probe Production centers Network [MLPCN] MLPCN Grant: R03 MH084179-01 Assay Submitter (PI): Elliot Androphy NCGC Assay Overview: Spinal muscular atrophy (SMA) is caused by insufficient levels of the survival motor neuron protein SMN. The SMN locus on chromosome 5q13 contains two inverted copies of SMN called SMN1 and SMN2 which are 99% identical at the amino acid level. SMN1 is a fully functional protein and SMN2 skips exon 7 90% of the time. Skipping of exon 7 produces non-functional protein product. 10% of the SMN2 protein includes exon 7 and is fully functional. In the SMA disease state, mutations in the SMN1 locus are the cause of the disease state. Because only 10% of SMN2 is of the fully functional form, it is not sufficient to overcome the deficiency produced by the loss of the SMN1 product. A therapy that either increase the amount of SMN2 product made or to increase the inclusion of exon 7 has been proposed for the treatment of SMA. We have designed an assay to identify small molecules that can increase the amount of functional SMN2 product by appending a luciferase reporter gene after the native SMN2 gene, such that inclusion of exon 7 in the expressed product places the luciferase sequence in frame, thus generating functional luciferase enzyme. As a counterscreen for nonspecific modulators of expression, we have run compounds through a similar assay that measures expression of an SMN1-luciferase chimera.
NCGC Assay Protocol Summary: This screen utilizes a luciferase reporter gene assay, combining the promoter with the major portion of the native SMN1 cDNA (exons 1 -7, intron 8 , exon 8 fused to luciferase) stably expressed in HEK293 cells. Compounds that increase luciferase signal presumably enhance expression of the functional SMN1 splice variant. Passaging media contained DMEM w/ glutamax (+phenol red) 10% FCS, 1x pen/strep, 200 ug/ml hygro, 1x sodium pyruvate. Assay media contained DMEM w/ glutamax (-phenol red) 10% FCS, 1x pen strep, 1x pyruvate Sequence, Parameter, Value, Description (1) Cells, 5 uL, 2000 cells/well, 1536 TC treated White solid bottom plate (2) Time, 10-12 hours, 37C 5% CO2 (3) Compound, 23 nl, MLSMR Library (4) Control Compound, 23 nL, Sodium butyrate st 4.5mM (final) conc (5) Time, 30-36 hours, 37C 5% CO2 (6) Reagent, 3 ul, One Glo (TM) from Promega (7) Time, 5-15 minutes, Room temp (8) Detector, Viewlux: luminescent read, 60 second integration, high speed 2x binning Keywords: Spinal muscular atrophy, SMA, SMN2, high throughput screening, MLSMR, MLPCN, NIH Roadmap, qHTS and NCGC

Row | SMILES | activity change, negative = inhibition | Potency
1 | O=[N+]([O-])c1ccc(-c2nnc(-c3ccccc3)c(N3CCOCC3)n2)cc1 | 3.38% (inactive) | 
2 | O=C(Nc1nc(-c2ccc3ccccc3c2)cs1)C1CCN(S(=O)(=O)c2cccs2)CC1 | -32.5% (inactive) | 
3 | Clc1nc(NCc2ccco2)c2[nH]cnc2n1 | -19.7% [at 46.1 µM] (inactive) | 
4 | O=c1[nH]c(=O)n(C2CCCO2)cc1Br (stereo not drawn) | 4.65% (inactive) | 
5 | OCCCNc1nc(-c2ccc(Cl)cc2)nnc1-c1ccc(Br)cc1 | 1.41% (inactive) | 
6 | O=C1CCC(C(=O)Nc2cccc3ccccc23)N1 (stereo not drawn) | -6.36% [at 46.1 µM] (inactive) | 
7 | Brc1ccc(-c2nnc(-c3ccccc3)c(N3CCSCC3)n2)cc1 | 14.9% (inactive) | 
8 | OCCCNc1nc(-c2ccc(Br)cc2)nnc1-c1ccc(Cl)cc1 | -28.5% (inactive) | 
9 | CC1CN(c2nc(-c3ccc(Br)cc3)nnc2-c2ccccc2)CC(C)N1 (stereo not drawn) | -26.8% (inactive) | 
10 | CCCSc1nnc(Sc2nnnn2-c2ccccc2)s1 |  | 7.08 µM (active)
11 | O=C(NCCCNCCCNC(=O)c1ccccn1)c1ccccn1 | 24.4% [at 46.1 µM] (inactive) | 
12 | COCCCN1C(=O)C(=O)/C(=C(/O)c2ccc3c(c2)CC(C)O3)C1c1cccnc1 (stereo not drawn) | -6.27% [at 46.1 µM] (inactive) | 
13 | CN(C)CCCN(C(=O)c1cccs1)c1nc(-c2ccccc2)cs1 | -16% (inactive) | 
14 | COC(=O)C1=C(C)NC(=O)/C1=C\c1cc(C)n(-c2ccccc2F)c1C | -7.23% [at 46.1 µM] (inactive) | 
15 | COc1cccc(NC(=O)CSc2nc3ccccc3nc2N2CCOCC2)c1 |  | 5.01 µM (active)
16 | Brc1nc2ncnc(NCc3ccco3)c2[nH]1 | -15.6% [at 46.1 µM] (inactive) | 
17 | COc1nc(-c2ccccc2)nnc1-c1ccccc1 | -17.3% [at 46.1 µM] (inactive) | 
18 | Cc1ccc(C2c3c(oc4ccccc4c3=O)C(=O)N2CCCN2CCOCC2)o1 (stereo not drawn) | -11.8% [at 46.1 µM] (inactive) | 
19 | Clc1ccc(-c2nnc(-c3ccccc3)nc2N2CCSCC2)cc1 | 5.88% (inactive) | 
20 | OCCCNc1nc(-c2ccc(Cl)cc2)nnc1-c1ccccc1 | 5.49% (inactive) | 
21 | Cc1ccc(-c2nnc(-c3ccccc3)c(-c3ccccc3)n2)cc1 | -6.17% (inactive) | 
22 | COc1ccc(CNC(=O)c2ccc(C(C)C)cc2)cc1 | -15.6% [at 46.1 µM] (inactive) | 
23 | COc1ccc(-c2csc(N3CCC(C(N)=O)(N4CCCCC4)CC3)n2)cc1 | -14.5% (inactive) | 
